# According to the supplement of paper PMC8728848:
# The sample as a whole holds a higher share of the strongest signals than the screen did.
# B1: Ecp6 (Cladosporium fulvum), B3VBK9 (protein)
# chain: MQSMILFAAALMGAAVNGFVLPRTDDPDCETKATDCGSTSNIKYTVVKGDTLTSIAKKFKSGICNIVSVNKLANPNLIELGATLIIPENCSNPDNKSCVSTPAEPTETCVPGLPGSYTIVSGDTLTNISQDFNITLDSLIAANTQIENPDAIDVGQIITVPVCPSSQCEAVGTYNIVAGDLFVDLAATYHTTIGQIKALNNNVNPSKLKVGQQIILPQDCKNVTTAVA
# Legend:
# Experiment in all cases: glycan array binding signal (z-score within array); higher = stronger binding
# Conditions in all cases: glycan notation: IUPAC condensed, linker removed
# [1] = target: Fuc(a1-2)Gal(b1-3)GalNAc(a1-3)[Fuc(a1-2)]Gal(b1-4)Glc
# In short: (§1)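 Negative Z-scores can be read as non-binding. The Z-score is calculated within each array and then averaged across arrays of one protein sequence at different concentrations or buffers and across linkers. Arrays, 3228 in all, were curated from the Consortium for Functional Glycomics database and kept only where the protein sequence was available.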
# [2] = target: Fuc(a1-2)Gal(b1-3)GalNAc(a1-3)[Fuc(a1-2)]Gal(b1-4)GlcNAc
# In short: as §1
# [3] = target: Fuc(a1-2)Gal(b1-3)GlcNAc(b1-2)Man(a1-3)[Fuc(a1-2)Gal(b1-3)GlcNAc(b1-2)Man(a1-6)]Man(b1-4)GlcNAc(b1-4)GlcNAc
# In short: as §1
# Fuc(a1-2)Gal(b1-4)Glc6S = target: Fuc(a1-2)Gal(b1-4)Glc6S
# In short: as §1
# [4] = target: Fuc(a1-2)Gal(b1-4)GlcNAc(b1-3)Gal(b1-4)GlcNAc(b1-3)Gal(b1-4)GlcNAc
# In short: as §1
# [5] = target: Fuc(a1-2)Gal(b1-4)[Fuc(a1-3)]GlcNAc
# In short: as §1
# [6] = target: Fuc(a1-2)[Gal(a1-3)]Gal(b1-4)GlcNAc
# In short: as §1
# [7] = target: Fuc(a1-2)[Gal(a1-3)]Gal(b1-4)[Fuc(a1-3)]GlcNAc
# In short: as §1
# [8] = target: Fuc(a1-2)[GalNAc(b1-3)]Gal
# In short: as §1
# Fuc(b1-3)GlcNAc = target: Fuc(b1-3)GlcNAc
# In short: as §1
# [9] = target: Gal(a1-3)Gal(b1-4)[Fuc(a1-3)]GlcNAc
# In short: as §1
# [10] = target: Gal(a1-4)Gal(b1-3)GlcNAc(b1-2)Man(a1-3)[Gal(a1-4)Gal(b1-3)GlcNAc(b1-2)Man(a1-6)]Man(b1-4)GlcNAc(b1-4)GlcNAc
# In short: as §1
# Gal(a1-4)GlcNAc = target: Gal(a1-4)GlcNAc
# In short: as §1
# [11] = target: Gal(b1-3)GalNAc(b1-3)Gal(a1-4)Gal(b1-4)Glc
# In short: as §1
# [12] = target: Gal(b1-3)GlcNAc(b1-3)Gal(b1-4)Glc
# In short: as §1
# [13] = target: Gal(b1-3)GlcNAc(b1-3)Gal(b1-4)GlcNAc(b1-6)[Gal(b1-3)GlcNAc(b1-3)]Gal(b1-4)Glc
# In short: as §1
# [14] = target: Gal(b1-3)GlcNAc(b1-3)GalNAc
# In short: as §1
# [15] = target: Gal(b1-3)[Fuc(a1-4)]GlcNAc(b1-2)Man(a1-3)[Gal(b1-3)[Fuc(a1-4)]GlcNAc(b1-2)Man(a1-6)]Man(b1-4)GlcNAc(b1-4)GlcNAc
# In short: as §1
# [16] = target: Gal(b1-4)GlcNAc(b1-3)Gal(b1-4)[Fuc(a1-3)]GlcNAc(b1-3)Gal(b1-4)[Fuc(a1-3)]GlcNAc
# In short: as §1
# [17] = target: Gal(b1-4)GlcNAc(b1-3)[GlcNAc(b1-6)]Gal(b1-4)GlcNAc
# In short: as §1
# [18] = target: Gal3S(b1-3)[Fuc(a1-4)]GlcNAc
# In short: as §1
# Gal3S(b1-4)Glc = target: Gal3S(b1-4)Glc
# In short: as §1
# [19] = target: Gal3S(b1-4)[Fuc(a1-3)]Glc
# In short: as §1
# GlcA(b1-3)Gal = target: GlcA(b1-3)Gal
# In short: as §1
# [20] = target: GlcNAc(a1-4)Gal(b1-4)GlcNAc(b1-3)Gal(b1-4)GlcNAc
# In short: as §1
# [21] = target: GlcNAc(a1-4)Gal(b1-4)GlcNAc(b1-3)Gal(b1-4)[Fuc(a1-3)]GlcNAc(b1-3)Gal(b1-4)[Fuc(a1-3)]GlcNAc
# In short: as §1
# GlcNAc(b1-3)Gal(b1-4)Glc = target: GlcNAc(b1-3)Gal(b1-4)Glc
# In short: as §1
# [22] = target: GlcNAc(b1-3)Gal(b1-4)GlcNAc
# In short: as §1
# [23] = target: GlcNAc(b1-3)Gal(b1-4)GlcNAc(b1-3)Gal(b1-4)GlcNAc
# In short: as §1
# [24] = target: GlcNAc(b1-4)GlcNAc(b1-4)GlcNAc
# In short: as §1
binder,measurement,setting,value
B1,glycan array binding signal (z-score),[1],-0.099
same,glycan array binding signal (z-score),[2],-0.099
same,glycan array binding signal (z-score),[3],-0.096
same,glycan array binding signal (z-score),Fuc(a1-2)Gal(b1-4)Glc6S,-0.062
same,glycan array binding signal (z-score),[4],-0.082
same,glycan array binding signal (z-score),[5],-0.078
same,glycan array binding signal (z-score),[6],-0.078
same,glycan array binding signal (z-score),[7],-0.021
same,glycan array binding signal (z-score),[8],-0.077
same,glycan array binding signal (z-score),Fuc(b1-3)GlcNAc,-0.083
same,glycan array binding signal (z-score),[9],-0.102
same,glycan array binding signal (z-score),[10],-0.099
same,glycan array binding signal (z-score),Gal(a1-4)GlcNAc,-0.102
same,glycan array binding signal (z-score),[11],-0.064
same,glycan array binding signal (z-score),[12],-0.076
same,glycan array binding signal (z-score),[13],-0.107
same,glycan array binding signal (z-score),[14],-0.089
same,glycan array binding signal (z-score),[15],-0.039
same,glycan array binding signal (z-score),[16],-0.036
same,glycan array binding signal (z-score),[17],-0.096
same,glycan array binding signal (z-score),[18],-0.074
same,glycan array binding signal (z-score),Gal3S(b1-4)Glc,-0.098
same,glycan array binding signal (z-score),[19],-0.084
same,glycan array binding signal (z-score),GlcA(b1-3)Gal,-0.089
same,glycan array binding signal (z-score),[20],-0.091
same,glycan array binding signal (z-score),[21],-0.002
same,glycan array binding signal (z-score),GlcNAc(b1-3)Gal(b1-4)Glc,-0.094
same,glycan array binding signal (z-score),[22],-0.1
same,glycan array binding signal (z-score),[23],-0.075
same,glycan array binding signal (z-score),[24],10.3
